# From PubChem
# Rows were chosen to be rich in hits. Some 3.3% of all compounds tested hit in one or more screens of this group.
# PfM18AAP inh-1 = PfM18AAP inhibitors, malaria aminopeptidase, primary screen, biochemical, QFRET, recombinant enzyme | H-Glu-NHMec fluorogenic cleavage | actives 1.2% (n = 290,000) | inhibition, % at 7.35 µM | M18 aspartyl aminopeptidase (Plasmodium falciparum 3D7);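 active = inhibition above the campaign mean inhibition over all tested compounds plus 3 SD, cut at about 28% in these data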;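 note: 0% = plate median of test compound wells and 100% = 2 mM ZnCl2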
# UHRF1 MBD2 ctr = UHRF1 methylated DNA binding inhibitors, primary screen, counter-screen for MBD2 inhibitor project, biochemical, TR-FRET, human UHRF1, single concentration | E3 ubiquitin-protein ligase UHRF1 (Homo sapiens), Q96T88 | UHRF1 binding to methylated oligo | inhibition, % at 4.4 µM | actives 0.75% (n = 370,000); in the data active = inhibition above about 21%;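 note: UHRF1 SRA domain binding a hemimethylated CpG hairpin DNA probe; 0% = median of test compound wells and 100% = reference inhibitor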
# PfG6PD inh = PfG6PD enzyme inhibitors, primary screen, biochemical, fluorescence intensity, uHTS | glucose-6-phosphate dehydrogenase-6-phosphogluconolactonase (Plasmodium falciparum 3D7) | PfGluPho enzyme, NADPH resazurin-diaphorase fluorescence | inhibition, % at 20 µM | actives 0.78% (n = 350,000);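 active = inhibition reaching at least a set limit at 20 µM in the primary screen, cut at about 59% in these data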;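 note: 0% = DMSO wells with substrate and 100% = DMSO wells lacking glucose-6-phosphate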
# MBD2 DNA inh = inhibitors of MBD2 binding to methylated DNA, primary screen, biochemical, TR-FRET, DNA-binding domain, human. AID 686964, 2013. inhibition, % at 4.4 µM. actives 0.31% (n = 370,000). MBD2 binding to methylated oligonucleotide; in the data active = inhibition above about 13%
# PRMT1 inh = PRMT1 methyltransferase inhibitors, primary screen, biochemical, fluorescence polarization | Protein arginine N-methyltransferase 1 (Homo sapiens), Q99873 | recombinant PRMT1, activity-based probe fluorescence polarization | inhibition, % at 2.79 µM | actives 1.3% (n = 370,000) | AID 652257, 2013;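 active = inhibition above about 21% made by adding two undisclosed values, limit read from the data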
# Target sequence (Q99873 whole entry, looked up): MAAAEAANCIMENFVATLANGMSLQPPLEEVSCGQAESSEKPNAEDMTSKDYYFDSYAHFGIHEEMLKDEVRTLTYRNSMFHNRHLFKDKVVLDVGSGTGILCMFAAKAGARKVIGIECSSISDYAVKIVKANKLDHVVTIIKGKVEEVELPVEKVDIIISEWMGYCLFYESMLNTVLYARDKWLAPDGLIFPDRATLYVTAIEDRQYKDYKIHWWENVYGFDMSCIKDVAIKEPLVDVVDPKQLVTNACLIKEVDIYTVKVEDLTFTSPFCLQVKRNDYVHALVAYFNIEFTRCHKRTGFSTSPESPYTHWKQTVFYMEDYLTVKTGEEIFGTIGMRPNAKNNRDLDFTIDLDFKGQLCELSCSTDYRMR
# PfM18AAP inh-2 = PfM18AAP inhibitors, malaria aminopeptidase, confirmation, biochemical, QFRET, recombinant enzyme, triplicate | shares compounds with PfM18AAP inh-1 | H-Glu-NHMec fluorogenic cleavage | inhibition, % at 7.35 µM | actives 28% (n = 2,400);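 active = mean inhibition over replicate wells above the hit cutoff set for the earlier primary screen, cut at about 29% in these data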;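 note: 0% = median of test compound wells and 100% = 2 mM ZnCl2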
# CTSL1 confirm = cathepsin L1 inhibitors, retest, confirmation, counter-screen for PFM18AAP inhibitor project, biochemical, QFRET, triplicate; shares compounds with PfM18AAP inh-1; purified cathepsin L1, Z-Leu-Arg-MCA fluorescence; inhibition, % at 5.96 µM; 2,400 tested, under 10 active;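 active = average inhibition across replicates above the hit cutoff set in the earlier primary screen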;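 note: 0% = median of test compound wells and 100% = Z-Phe-Ala-diazomethylketone 1 µM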
# Target sequence (P07711 whole entry, looked up): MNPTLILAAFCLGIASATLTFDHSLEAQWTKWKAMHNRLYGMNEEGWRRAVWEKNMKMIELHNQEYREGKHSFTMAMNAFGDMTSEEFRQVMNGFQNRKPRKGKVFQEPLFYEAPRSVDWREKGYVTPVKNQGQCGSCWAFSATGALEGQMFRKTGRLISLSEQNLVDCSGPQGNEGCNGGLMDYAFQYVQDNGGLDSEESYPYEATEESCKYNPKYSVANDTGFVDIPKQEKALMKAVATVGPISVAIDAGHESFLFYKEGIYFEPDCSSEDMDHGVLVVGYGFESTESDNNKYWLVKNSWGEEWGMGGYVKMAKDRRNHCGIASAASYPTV
# An asterisk follows results filed as active; . = not tested or not shown.
SMILES,PfM18AAP inh-1,UHRF1 MBD2 ctr,PfG6PD inh,MBD2 DNA inh,PRMT1 inh,PfM18AAP inh-2,CTSL1 confirm
COC(=O)C1=C(c2ccc(S(C)(=O)=O)cc2)C[C@@H]2CC[C@H]1N2C(=O)NC(C)C,.,1.1,0.2,3.5,0.5,.,.
O=C1NC(=O)N(c2ccc3c(c2)OCO3)C(=O)/C1=C\c1ccsc1,33.4*,0.2,28.7,0.4,3.0,-58.6,0.6
COc1ccccc1/C=N/N=C(/N)N[N+](=O)[O-],9.8,-15.2,4.9,4.9,-0.8,.,.
CN1C(=O)/C(=C/c2cccn2-c2ccc3ccccc3c2)C(=O)NC1=S,-25.2,-0.4,0.2,-1.8,43.8*,.,.
CN1C(=O)C[N+]([O-])=C(c2ccccc2)c2cc(Cl)ccc21,.,0.8,-18.3,-3.1,1.3,.,.
CC(C(=O)c1ccc(Cl)cc1Cl)n1cncn1 (centres undefined),64.9*,2.5,12.8,-3.4,0.5,53.9*,-1.7
N/C(=N\N=C\c1ccc(O)cc1O)N[N+](=O)[O-],43.6*,-3.2,-12.2,-0.6,2.5,64.7*,3.7
O=C1NC(=O)N(Cc2ccco2)C(=O)/C1=C/c1ccc(-c2cccc([N+](=O)[O-])c2)o1,33.9*,.,90.1*,.,.,-101.1,-6.0
Oc1ccc(/C=N/NP(=S)(c2ccccc2)c2ccccc2)cc1O,38.0*,2.5,-13.6,0.7,1.1,0.9,0.3
COC(=O)C1=C(c2c(C)noc2C)C[C@@H]2CC[C@H]1N2C(=O)NCCNC(C)=O,.,-0.1,-17.7,0.4,0.4,.,.
COc1ccc2c(c1)c(C(=O)CN1CCC3(CC1)OCCO3)c(C)n2Cc1ccccc1,4.6,-3.1,7.6,2.8,0.6,.,.
CCn1cc(C=C2C(=O)NC(=O)NC2=O)c2ccccc21,42.4*,-8.1,-9.0,0.8,10.0,38.3*,-0.2
COC(=O)Cn1cc(C=C2C(=O)NC(=O)NC2=O)c2ccccc21,48.6*,-5.2,15.4,-2.6,18.6,30.0*,-7.3
O=[N+]([O-])c1cccc(O)c1,.,-1.2,-6.4,1.3,5.8,.,.
Oc1ccc(/C=N/NP(=S)(c2ccccc2)c2ccccc2)c(O)c1O,33.2*,-3.1,7.5,-5.0,12.5,-23.9,3.7
O=C1/C(=C\c2cc3c(cc2Br)OCO3)N2CCC1CC2,36.6*,.,3.4,.,.,-40.5,7.4
C[C@@H]1CN([C@@H](C)CO)C(=O)CCCn2nncc2CO[C@H]1CN(C)C(=O)Oc1ccc2ccccc2c1,.,-0.1,1.4,0.9,1.8,.,.
Cc1cc(/C=C2\C(=O)NC(=O)N(c3ccc(Br)cc3)C2=O)c(C)n1-c1cc(C(=O)O)cc(C(=O)O)c1,35.0*,43.7*,8.2,10.6,16.1,-1.5,-6.3
COc1ccc2c(c1OC)C(=O)O[C@H]2[C@@H]1c2cc3c(cc2CCN1C)OCO3,.,-0.1,-9.0,-2.2,-2.1,.,.
CN/C=C(/Cl)P(=O)(OC(C)C)OC(C)C,.,0.3,-5.8,-0.6,-3.9,.,.
O=c1[nH]c(=S)[nH]c(O)c1/C=C1/C=c2ccccc2=N1,43.5*,-3.4,21.9,-5.8,6.5,59.4*,-2.8
CC(=O)N(C1=NCCCS1)c1ccc(Cl)cc1,3.7,-0.1,-7.0,0.7,2.5,.,.
O=C(NC(Cc1ccccc1)P(=O)(O)Oc1ccccc1)OCc1ccccc1 (centres undefined),.,-2.6,.,-4.9,-5.9,.,.
CCCOc1ccc(C(=O)NC(=S)N2C[C@H]3C[C@H](C2)c2cccc(=O)n2C3)cc1,17.5,-1.8,32.9,1.3,24.6*,.,.
O=C1/C(=C/c2ccc3c(c2)OCO3)N2CCC1CC2,1.6,-2.6,-10.1,0.0,-4.4,.,.
SMILES,PfM18AAP inh-1,UHRF1 MBD2 ctr,PfG6PD inh,MBD2 DNA inh,PRMT1 inh,PfM18AAP inh-2,CTSL1 confirm
S=P(Nn1cnnc1)(c1ccccc1)c1ccccc1,44.0*,0.5,-6.2,-3.8,-0.2,48.7*,-2.7
CCOP(=O)(OCC)c1ccc(O)cc1,1.0,4.3,5.5,9.6,2.0,.,.
CCN(CC)c1ccc(N=Cc2c(O)[nH]c(=O)[nH]c2=O)cc1,44.4*,11.0,21.1,-4.6,30.8*,-36.1,4.1
NC(=S)c1cn(C2OC(CO)C(O)C2O)c2ncnc(N)c12 (centres undefined),39.7*,1.7,15.9,-0.8,3.8,.,.
COCc1cc(C2SCC(=O)Nc3c2c(=O)[nH]n3C(C)C)ccc1OC (centres undefined),1.1,-5.2,-18.5,-0.8,1.4,.,.
O=c1[nH]c(=O)n(-c2cccc(F)c2)c(O)c1/C=C1\C=Nc2ccccc21,33.9*,22.2*,21.4,11.8,8.3,44.7*,-0.9
COC(=O)C1C2CC[C@@H](CC1OC(=O)c1ccccc1)N2 (some centres undefined),.,.,7.5,.,.,.,.
COCCCNP1(=O)OCC(C)([N+](=O)[O-])CO1 (centres undefined),.,1.1,-11.2,-6.5,-3.7,.,.
O=C(O)c1ccc(-n2c(O)c(/C=C3\C=Nc4ccccc43)c(=O)[nH]c2=O)cc1,47.5*,-0.4,13.4,-3.2,2.3,53.2*,-0.5
COc1ccc(N2C(=O)NC(=O)/C(=C/c3ccc([N+](=O)[O-])s3)C2=O)cc1,4.5,-0.6,55.9,-5.0,19.1,.,.
CN(C)c1ccc(/C=C2\C(=O)NC(=O)N(CCc3ccc(F)cc3)C2=O)cc1,-5.9,-1.7,-0.2,0.3,10.4,.,.
CCC(=O)N1CC(=O)Nc2ccc(F)cc2C1c1ccc(F)cc1 (centres undefined),-2.6,2.8,5.8,-2.2,-4.9,.,.
O=C(O)c1cccc2c1NC(C(=O)O)C1CC(Sc3ccccc3[N+](=O)[O-])C(Cl)C21 (centres undefined),19.9,62.1*,13.8,20.6*,80.8*,.,.
Cc1ccc(-n2nc(C)c3c2NC(=O)CSC3c2ccc3c(c2)OCO3)cc1 (centres undefined),35.1*,-4.1,4.5,-1.7,12.1,-17.9,3.4
CC1=C(C(=O)O)N2C(=O)C(NC(=O)Cc3ccccc3)C2SC1 (centres undefined),47.8*,14.4,25.2,3.5,0.1,-16.8,-0.8
COc1ccc(CN2Cc3cnnn3-c3ccccc3C2C)cc1 (centres undefined),.,-2.0,22.1,3.2,-1.2,.,.
Cc1[nH]nc2ccc(-c3cncc(OC[C@@H](N)Cc4c[nH]c5ccccc45)c3)cc12,.,.,20.4,.,.,.,.
CCC1C(C#N)=C(N)Oc2c1c(=O)oc1ccccc21 (centres undefined),-1.0,0.8,-7.0,0.4,2.0,.,.
